Counter-ions that a name gives are not always drawn.
target: IKZF1 (dCK*-IKZF1 fusion in HEK293FT) (UniProt Q13422); assay: inhibition of IKZF1 HTRF signal (DMSO = 0%, pomalidomide 10 uM = 100%); higher = lower IKZF1 protein level; details: compound concentration: 5 uM, overnight (~20 h)
How it was run: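 After overnight treatment at 37 °C with 5 μM compound in single wells, HEK293FT cells (2000/well, 384-well) stably expressing an IKZF1 fusion were lysed for 30 min at room temperature. A commercial HTRF total-IKZF1 antibody kit was incubated with the lysate overnight, and the time-resolved FRET ratio at 665/620 nm was corrected for background. Data are given as percent inhibition of IKZF1 signal relative, on each plate, to vehicle and a reference degrader, set at 0% and 100% respectively.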

Chain of IKZF1 (dCK*-IKZF1 fusion in HEK293FT) (Q13422 whole entry, looked up, the tested form may be a part): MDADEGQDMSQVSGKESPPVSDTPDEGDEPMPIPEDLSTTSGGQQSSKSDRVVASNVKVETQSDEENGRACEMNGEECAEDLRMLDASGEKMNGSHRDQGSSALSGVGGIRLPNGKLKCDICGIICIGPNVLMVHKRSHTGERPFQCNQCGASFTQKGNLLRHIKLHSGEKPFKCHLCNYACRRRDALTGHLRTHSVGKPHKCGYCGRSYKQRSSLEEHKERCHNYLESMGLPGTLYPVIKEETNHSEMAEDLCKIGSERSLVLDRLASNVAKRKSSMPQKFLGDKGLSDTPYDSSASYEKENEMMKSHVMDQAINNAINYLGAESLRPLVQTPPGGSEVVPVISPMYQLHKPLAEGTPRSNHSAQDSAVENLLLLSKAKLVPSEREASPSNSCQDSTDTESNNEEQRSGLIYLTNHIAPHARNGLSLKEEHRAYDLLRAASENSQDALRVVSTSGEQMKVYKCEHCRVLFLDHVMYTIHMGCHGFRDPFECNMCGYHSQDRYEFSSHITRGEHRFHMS

| SMILES | inhibition of IKZF1 HTRF signal |
| --- | --- |
| CCn1c(=O)[nH]c2cc(Cl)c(Cl)cc21 | -7.25% |
| O=C1Nc2ccc(Cl)cc2[C@@](C#CC2CC2)(C(F)(F)F)O1 [Efavirenz] | 19.7% |
| CC(C)(C)c1ccc(C(O)CCCN2CCC(C(O)(c3ccccc3)c3ccccc3)CC2)cc1 (stereo unspecified) | -24.6% |
| Cc1ccccc1/N=N/c1ccc(NC(=O)c2ccnn2C)c(C)c1 | -27% |
| Oc1c(Cl)cc(Cl)c(Cl)c1Cc1c(O)c(Cl)cc(Cl)c1Cl | -36% |
| COC(=O)Nc1ccc(-c2nc(N3CCOCC3)c3cnn(C4CCN(C(=O)OC)CC4)c3n2)cc1 | 8.25% |
| CC/C(=C(\c1ccc(O)cc1)c1ccc(OCCN(C)C(=O)COCCOCCOCCOc2cccc(C(=O)c3csc([C@@H]4CCCN4C(=O)[C@@H](NC(=O)[C@H](C)NC)C4CCCCC4)n3)c2)cc1)c1ccccc1 | 13.9% |
| O=C(O)C(O)Cc1ccc(O)c(O)c1 (stereo unspecified) [Sodium Danshensu] | -50.2% |
| Oc1c(I)cc(I)c(O)c1I [riodoxol] | -5.43% |
| NC(=O)c1cn([C@@H]2O[C@H](CO)[C@@H](O)[C@H]2O)c2ncnc(N)c2c1=O | -11.4% |
| O=c1c(O)c(-c2ccc(O)c(O)c2)oc2cc(O)cc(O)c12 [quercetin] | -26.2% |
| Cc1cc(C)nc(NS(=O)(=O)c2ccc(NC(=S)NC(=O)COc3ccc(Br)cc3Cl)cc2)n1 | -36.5% |
| Nc1nc2c(ccc3ccccc32)s1 | -31% |
| c1ccc2c(c1)CCC[C@H]2Nc1nc2ccccc2[nH]1 | -34.6% |
| O=c1[nH]c(=O)n([C@H]2C[C@H](O)[C@@H](CO)O2)cc1F | -24.3% |
| Cc1cc2nc3ccc(N(C)C)cc3[s+]c2cc1N | -22.7% |
| Nc1ccc(-c2nc3ccc(-c4nc5ccc(N)cc5[nH]4)cc3[nH]2)cc1 | 1.33% |
| CO[C@H]1O[C@@H]2O[C@@]3(C)CC[C@H]4[C@H](C)CC[C@@H]([C@H]1C)[C@@]24OO3 [Artemether] | -2.04% |
| CC(O)(C(=O)Nc1ccc(S(=O)(=O)c2ccccc2)cc1)C(F)(F)F (stereo unspecified) | -44.3% |

| SMILES | inhibition of IKZF1 HTRF signal |
| --- | --- |
| COc1cc([C@@H]2c3cc4c(cc3C(O[C@@H]3O[C@@H]5CO[C@@H](c6cccs6)OC5[C@H](O)[C@H]3O)C3COC(=O)[C@@H]32)OCO4)cc(OC)c1O (stereo partly specified) | 16.8% |
| CSc1ccc2c(c1)N(CCC1CCCCN1C)c1ccccc1S2 (stereo unspecified) [Thioridazine HCl] | -1.96% |
| COc1ccc(-c2nc3cc(C4=NNC(=O)CC4C)ccc3[nH]2)cc1 (stereo unspecified) [Pimobendan (Vetmedin)] | -8.62% |
| CN1CCN(C2=Nc3ccccc3Sc3ccc(Cl)cc32)CC1 [Clothiapine] | 23.7% |
| Oc1c(CN2CCCC2)cc(COCc2ccccc2)c2cccnc12 | -11.1% |
| CSc1nc2cc(Cl)c(Oc3cccc(Cl)c3Cl)cc2[nH]1 | -43% |
| CC(C)(C)CC(C)(C)c1ccc(OCCOCC[N+](C)(C)Cc2ccccc2)cc1 | 16% |
| CO[C@H]1/C=C/O[C@@]2(C)Oc3c(C)c(O)c4c(O)c(c(/C=N/N5CCN(C)CC5)c(O)c4c3C2=O)NC(=O)/C(C)=C\C=C\[C@H](C)[C@H](O)[C@@H](C)[C@@H](O)[C@@H](C)[C@H](OC(C)=O)[C@@H]1C | 33.6% |
| C=C1/C(=C\C=C2/CCC[C@]3(C)[C@@H]([C@H](C)/C=C/[C@H](C)C(C)(C)O)CC[C@@H]23)C[C@@H](O)C[C@@H]1O [Ercalcitriol] | -35% |
| CNCC(O)c1ccc(O)c(O)c1 (racemic) [DL-Adrenaline] | 10.3% |
| O=C1C=Cc2cc(Br)ccc2C1=O [bonaphthone] | 23% |
| Cc1coc2c1C(=O)C(=O)c1c-2ccc2c1CCCC2(C)C [Tanshinone IIA (Tanshinone B)] | 18.3% |
| CC(=O)N(O)[C@@H]1c2cc(C#N)ccc2OC(C)(C)[C@H]1O | 13.4% |
| CCCCCCCCCCCCCCCC[N+](C)(C)Cc1ccccc1 [Benzyldimethylhexadecylammonium chloride hydrate] | 20.2% |
| Cc1cc(Nc2ncc(Cl)c(Nc3ccccc3S(=O)(=O)C(C)C)n2)c(OC(C)C)cc1C1CCN(CC(=O)NCCNc2cccc3c2C(=O)N(C2CCC(=O)NC2=O)C3=O)CC1 (stereo unspecified) | 24.5% |
| Cc1ccc(S(=O)(=O)c2ccc([N+](=O)[O-])o2)cc1 | -48.9% |
| NC(=O)NC(=O)Cc1ccccc1 | -29.1% |
| C=C1CCC2[C@](C)(CO)[C@H](O)CC[C@@]2(C)[C@@H]1C/C=C1/C(=O)OC[C@H]1O (stereo partly specified) [Andrographolide] | 0.47% |
| CN1C(=O)/C(=C2/C(=O)Nc3ccccc32)c2ccccc21 [Meisoindigo] | -22.1% |

system: HEK293FT dCK*-only; assay: relative growth in counter assay (no AraC = 100%, AraC + DMSO = 0%); higher = more growth rescue independent of IKZF1; details: compound concentration: 5 uM; AraC concentration: 0.3 uM; overnight pretreatment + 4 days AraC
How it was run: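 Counter assay in HEK293FT cells expressing dCK* alone (300/well, 384-well). Cells received 5 μM compound 2 h after seeding, then after overnight at 37 °C a nucleoside suicide substrate at 0.3 μM plus medium for 4 days. On day 5, Hoechst 33342-stained nuclei were counted by imaging. Relative growth was normalised per plate to wells without suicide substrate (100%) and substrate plus vehicle (0%).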

| SMILES | relative growth in counter assay |
| --- | --- |
| CCn1c(=O)[nH]c2cc(Cl)c(Cl)cc21 | 6.81% |
| O=C1Nc2ccc(Cl)cc2[C@@](C#CC2CC2)(C(F)(F)F)O1 [Efavirenz] | 3.1% |
| CC(C)(C)c1ccc(C(O)CCCN2CCC(C(O)(c3ccccc3)c3ccccc3)CC2)cc1 (stereo unspecified) | -9.63% |
| Cc1ccccc1/N=N/c1ccc(NC(=O)c2ccnn2C)c(C)c1 | -9.17% |
| Oc1c(Cl)cc(Cl)c(Cl)c1Cc1c(O)c(Cl)cc(Cl)c1Cl | -1.16% |
| COC(=O)Nc1ccc(-c2nc(N3CCOCC3)c3cnn(C4CCN(C(=O)OC)CC4)c3n2)cc1 | -9.33% |
| CC/C(=C(\c1ccc(O)cc1)c1ccc(OCCN(C)C(=O)COCCOCCOCCOc2cccc(C(=O)c3csc([C@@H]4CCCN4C(=O)[C@@H](NC(=O)[C@H](C)NC)C4CCCCC4)n3)c2)cc1)c1ccccc1 | -31.8% |
| O=C(O)C(O)Cc1ccc(O)c(O)c1 (stereo unspecified) [Sodium Danshensu] | 0.01% |
| Oc1c(I)cc(I)c(O)c1I [riodoxol] | 2.24% |
| NC(=O)c1cn([C@@H]2O[C@H](CO)[C@@H](O)[C@H]2O)c2ncnc(N)c2c1=O | -10.5% |
| O=c1c(O)c(-c2ccc(O)c(O)c2)oc2cc(O)cc(O)c12 [quercetin] | -7.53% |
| Cc1cc(C)nc(NS(=O)(=O)c2ccc(NC(=S)NC(=O)COc3ccc(Br)cc3Cl)cc2)n1 | 0.75% |
| Nc1nc2c(ccc3ccccc32)s1 | 4.08% |
| c1ccc2c(c1)CCC[C@H]2Nc1nc2ccccc2[nH]1 | -1.81% |
| O=c1[nH]c(=O)n([C@H]2C[C@H](O)[C@@H](CO)O2)cc1F | -31.1% |
| Cc1cc2nc3ccc(N(C)C)cc3[s+]c2cc1N | -34.5% |
| Nc1ccc(-c2nc3ccc(-c4nc5ccc(N)cc5[nH]4)cc3[nH]2)cc1 | -6.2% |
| CO[C@H]1O[C@@H]2O[C@@]3(C)CC[C@H]4[C@H](C)CC[C@@H]([C@H]1C)[C@@]24OO3 [Artemether] | -7.46% |
| CC(O)(C(=O)Nc1ccc(S(=O)(=O)c2ccccc2)cc1)C(F)(F)F (stereo unspecified) | -0.27% |

| SMILES | relative growth in counter assay |
| --- | --- |
| COc1cc([C@@H]2c3cc4c(cc3C(O[C@@H]3O[C@@H]5CO[C@@H](c6cccs6)OC5[C@H](O)[C@H]3O)C3COC(=O)[C@@H]32)OCO4)cc(OC)c1O (stereo partly specified) | -34.5% |
| CSc1ccc2c(c1)N(CCC1CCCCN1C)c1ccccc1S2 (stereo unspecified) [Thioridazine HCl] | -2.48% |
| COc1ccc(-c2nc3cc(C4=NNC(=O)CC4C)ccc3[nH]2)cc1 (stereo unspecified) [Pimobendan (Vetmedin)] | -0.97% |
| CN1CCN(C2=Nc3ccccc3Sc3ccc(Cl)cc32)CC1 [Clothiapine] | 0.53% |
| Oc1c(CN2CCCC2)cc(COCc2ccccc2)c2cccnc12 | -34.9% |
| CSc1nc2cc(Cl)c(Oc3cccc(Cl)c3Cl)cc2[nH]1 | 2.75% |
| CC(C)(C)CC(C)(C)c1ccc(OCCOCC[N+](C)(C)Cc2ccccc2)cc1 | -7.09% |
| CO[C@H]1/C=C/O[C@@]2(C)Oc3c(C)c(O)c4c(O)c(c(/C=N/N5CCN(C)CC5)c(O)c4c3C2=O)NC(=O)/C(C)=C\C=C\[C@H](C)[C@H](O)[C@@H](C)[C@@H](O)[C@@H](C)[C@H](OC(C)=O)[C@@H]1C | 12.9% |
| C=C1/C(=C\C=C2/CCC[C@]3(C)[C@@H]([C@H](C)/C=C/[C@H](C)C(C)(C)O)CC[C@@H]23)C[C@@H](O)C[C@@H]1O [Ercalcitriol] | 19.8% |
| CNCC(O)c1ccc(O)c(O)c1 (racemic) [DL-Adrenaline] | -3.86% |
| O=C1C=Cc2cc(Br)ccc2C1=O [bonaphthone] | 1.29% |
| Cc1coc2c1C(=O)C(=O)c1c-2ccc2c1CCCC2(C)C [Tanshinone IIA (Tanshinone B)] | 5.29% |
| CC(=O)N(O)[C@@H]1c2cc(C#N)ccc2OC(C)(C)[C@H]1O | -4.7% |
| CCCCCCCCCCCCCCCC[N+](C)(C)Cc1ccccc1 [Benzyldimethylhexadecylammonium chloride hydrate] | -20.7% |
| Cc1cc(Nc2ncc(Cl)c(Nc3ccccc3S(=O)(=O)C(C)C)n2)c(OC(C)C)cc1C1CCN(CC(=O)NCCNc2cccc3c2C(=O)N(C2CCC(=O)NC2=O)C3=O)CC1 (stereo unspecified) | 3.63% |
| Cc1ccc(S(=O)(=O)c2ccc([N+](=O)[O-])o2)cc1 | -34% |
| NC(=O)NC(=O)Cc1ccccc1 | 4.08% |
| C=C1CCC2[C@](C)(CO)[C@H](O)CC[C@@]2(C)[C@@H]1C/C=C1/C(=O)OC[C@H]1O (stereo partly specified) [Andrographolide] | -20.8% |
| CN1C(=O)/C(=C2/C(=O)Nc3ccccc32)c2ccccc21 [Meisoindigo] | -7.74% |
